# Measurements reported in PubChem BioAssay (Tox21).
# Records with an inconclusive call do not appear. Entries that show only a call come without a potency. A number with no mark means an inactive call. Activity calls are given as the source filed them. Calls come from the whole dose curve.
# Molecular target: Beta-2 adrenergic receptor (Homo sapiens) (UniProt P07550)
# Experiment: Adrenergic beta2 receptor (ADRB2) small molecule agonists, cell-based qHTS assay (AID 1963593)
# Details: CHO-ADRB2 cells, cAMP HTRF, 30 min; series mostly up to 92.4 µM
# Excerpt: National Center for Advancing Translational Sciences [NCATS]
# Division of Preclinical Innovation [DPI]
# U.S. Environmental Protection Agency [EPA]
# National Institutes of Environmental Health Sciences [NIEHS]
# National Toxicology Program [NTP]
# U.S. Food and Drug Administration [FDA]
# Beta adrenergic receptors (Beta-ARs) belong to the G-protein coupled receptor (GPCR) superfamily, includes three subtypes - beta1, beta2, and beta3. Beta1-AR is the predominant receptor subtype expressed in the heart, and beta2-AR is expressed in the kidney, lung, blood vessel and in the heart, and beta3 is found in the adipocytes. Beta1 and 2 ARs couple to Gs protein and elevate cyclic adenosine mono phosphate (cAMP), which activates protein kinase A and leads to the downstream signaling responsible for the physiological actions. Beta-AR agonists or antagonists are the most prescribed therapeutic agents for heart failure and asthma, and these were one of the first target receptors for the rational drug design. Tox21 10K compound library was screened using the cAMP-Gs dynamic assay (Cisbio Bioassays, Shelton, CT) to identify agonists/antagonists of the Gs-coupled human adrenergic, beta2 receptor (ADRB2) in the CHO-ADRB2 cell line (Codex BioSolutions, Inc. Gaithersburg, MD), which stably over-expresses ADRB2. The principle of cAMP-Gs dynamic assay is based on HTRF technology, which facilitates the fluorescence resonance energy transfer (FRET) between donor Europium cryptate and acceptor d2-labeled cAMP. The cAMP generated within cells competes with the red acceptor, d2-labled cAMP, for binding to the monoclonal anti-cAMP-cryptate (Europium donor). An increase in intracellular cAMP leads to the disruption of FRET signal, and the signal is inversely proportional to the cAMP concentration. Isoproterenol HCl (Sigma-Aldrich, St. Louis, MO) was used as a positive control in the screening.
# Tox21 Assay Protocol Summary:
# CHO-ADRB2 cells were dispensed at 1,000/well in 4uL assay medium into white/solid 1536-well plates (Greiner Bio-One North America Inc., Monroe, NC) using a Multidrop Combi dispenser (ThermoFisher Scientific, Waltham, MA). The assay plates were incubated at 37C and 5% CO2 for an overnight (18-20hr). Then positive control and test compounds dissolved in DMSO were transferred to the assay plates at 23nL using a Pintool station (Wako, San Diego, CA). Following the compound and positive control transfer, 1uL stimulation mix containing 100uM IBMX and 25uM Ro-20-1724 was added to each well of the assay plates using BioRAPTR Flying Reagent Dispenser (FRD, Beckman Coulter, Brea, CA). The assay plates were incubated at room temperature for 0.5hr. Then 2.5ul each d2-labled cAMP and anti-cAMP-cryptate solutions were added separately to each well of the assay plates using an FRD and the assay plates were incubated at room temperature for 1hr.
# Beta-2 adrenergic receptor (Homo sapiens), sequence (P07550 whole entry, looked up): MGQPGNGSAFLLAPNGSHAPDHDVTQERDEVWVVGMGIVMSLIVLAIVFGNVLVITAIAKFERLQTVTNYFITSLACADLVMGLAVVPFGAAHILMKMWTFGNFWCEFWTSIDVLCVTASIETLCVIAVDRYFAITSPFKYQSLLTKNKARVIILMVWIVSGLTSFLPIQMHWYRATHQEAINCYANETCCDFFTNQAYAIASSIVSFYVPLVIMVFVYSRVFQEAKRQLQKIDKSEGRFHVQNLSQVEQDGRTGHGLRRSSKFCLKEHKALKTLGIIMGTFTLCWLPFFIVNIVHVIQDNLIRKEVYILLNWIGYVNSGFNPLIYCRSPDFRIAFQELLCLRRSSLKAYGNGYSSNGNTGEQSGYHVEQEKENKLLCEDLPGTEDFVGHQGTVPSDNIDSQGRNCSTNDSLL
Compound,Potency,activation
CN(c1nccc(=O)[nH]1)C1CCN(c2nc3ccccc3n2Cc2ccc(F)cc2)CC1,inactive,
COc1ccc(S(=O)(=O)Nc2nnc(CC(C)C)s2)cc1,inactive,
O=C(O)CCSSCCC(=O)O,inactive,
CN(C)CC[C@@H](c1ccc(Br)cc1)c1ccccn1,inactive,
Cc1cc2nc3c(=O)[nH]c(=O)nc-3n(C[C@H](O)[C@H](O)[C@H](O)CO)c2cc1C,,1.44% [at 19 µM]
CC1CCC(CO)CC1 (stereo not given),inactive,
CC1=Nc2ccccc2C1(C)C,inactive,
CCCc1ccccc1O,inactive,
C[C@]12CC[C@@H]3c4ccc(O)cc4CC[C@H]3[C@@H]1CC[C@@H]2OC(=O)CCC1CCCC1,inactive,
CCCCC(CC)COCCCN (stereo not given),inactive,
O=C1CCC(=O)N1Cl,inactive,
COC(C(=O)O)c1ccccc1 (stereo not given),inactive,
COC(=O)CC(=O)C(C)(C)C,inactive,
Cc1ccc(C(N)=O)cc1N,inactive,
C=C(C)C(=O)OCCCCCCCCCCCCCCCCCC,,-0.576% [at 19 µM]
Cc1ccc(OC(=O)CC(C)C)cc1,inactive,
NC(=O)N(O)[C@@H]1COc2cc(OCc3ccccc3)ccc21,inactive,
CC(C)c1ccccc1N,inactive,
CC(=O)/C=C/C=C1/C2CCC(C2)C1(C)C (stereo not given),inactive,
CC(=O)OCC=C(C)C,inactive,

Compound,Potency,activation
Cn1c(=O)c2c(ncn2CC2OCCO2)n(C)c1=O,inactive,
COc1ccc(Cc2cnc(N)nc2N)cc1OC,inactive,
O=S(=O)(O)c1cc(O)ccc1O,inactive,
CCCC(=O)OC(C)(C)Cc1ccccc1,inactive,
O=C(Nc1cccc(Cl)c1)OCC#CCCl,inactive,
CCCCCOC(=O)Nc1nc(=O)n([C@@H]2O[C@H](C)[C@@H](O)[C@H]2O)cc1F,inactive,
Cc1ccc(Cl)c(Nc2ccccc2C(=O)O)c1Cl,inactive,
CC(=O)C(=O)CC(C)C,inactive,
CC(C)n1nc(-c2cc3cc(O)ccc3[nH]2)c2c(N)ncnc21,inactive,
Cn1c(NCCN(CCO)CCCc2ccc([N+](=O)[O-])cc2)cc(=O)n(C)c1=O,inactive,
CNC(=S)NC,inactive,
CCc1ncc(C)[nH]1,inactive,
CC(=O)OCC(=O)[C@@]1(O)[C@H](OC(C)=O)C[C@H]2[C@@H]3CCC4=CC(=O)C=C[C@]4(C)[C@@]3(F)[C@@H](O)C[C@@]21C,inactive,
N#CCCNCCC#N,inactive,
CN(C)CCN(Cc1ccccc1)c1ccccn1,inactive,
CC(=O)OC1C2(C)CCC(C2)C1(C)C (stereo not given),inactive,
C#CCN(C)CCCOc1ccc(Cl)cc1Cl,inactive,
C[C@H]1COc2c(C3(N)CC3)c(F)cc3c(=O)c(C(=O)O)cn1c23,inactive,
CCCCCCCCCCCC(=O)OCC(O)CO (stereo not given),inactive,
C/C=C/C=N/NC(=O)c1ccncc1,inactive,
